Among the data in ChEMBL document CHEMBL4513146, “CO-ADD screening of Karazin Kharkiv National University (Ukraine) compounds” are Inhibition values, retold here.

Results with a measured potency or affinity are listed apart.

In assay [1] the test system is Staphylococcus aureus. The note with it: Concentration 32 ug.mL-1;; ASSAY_TEST Inhibition of Bacterial Growth; detection method Absorption (OD600); MEDIA CAMHB; plate type 384well; NBS; CORNING #3640; time 18 hr.
The subject of assay [2] is Escherichia coli. The conditions noted are these: Concentration 32 ug.mL-1;; ASSAY_TEST Inhibition of Bacterial Growth; detection method Absorption (OD600); MEDIA CAMHB; plate type 384well; NBS; CORNING #3640; time 18 hr.

What is called Inhibition is the relative decrease from the control value, in per cent. Consider `O=c1c2sccc2n2c(=O)n(Cc3cccc(F)c3)nc2n1Cc1cccs1`, for which the results for the Inhibition in assay [1] and in assay [2] were -6.6% and -12.16%, respectively.

With `CC(C)c1nnc2c(=O)n(CC(=O)Nc3ccc(Br)cc3F)c3ccccc3n12`, the Inhibition is reported as 7.11% in assay [1] and 1.53% in assay [2].

Take `CCc1ccc(N(Cc2cccc(OC)c2)S(=O)(=O)c2cccn3c(C)nnc23)cc1`: the figures for the Inhibition in assay [1] and in assay [2] were -1.7% and -9.35%, respectively.

In the case of `COC(=O)c1ccc(NC(=O)Cn2nc3ccc(C(=O)NCc4ccccc4)cn3c2=O)cc1`, the Inhibition in assay [1] is on record as 12.92%; in assay [2] it was -2.38%.

Consider `COc1ccc(CN(c2cc(C)cc(C)c2)S(=O)(=O)c2cccn3cnnc23)cc1F`, for which the values for the Inhibition in assay [1] and in assay [2] were -10.31% and -13.2%, respectively.

As to `C=Cc1ccc(CN(c2cccc(Cl)c2)S(=O)(=O)c2cccn3c(C)nnc23)cc1`, the Inhibition in assay [1] is -18.32%; in assay [2] it was -14.37%.

As to `CC(C)c1nnc2c(SCC(=O)Nc3ccc4c(c3)OCO4)nc3ccccc3n12`, the Inhibition is reported as -0.91% in assay [1] and -6.38% in assay [2].

Take `Cc1ccc(NC(=O)Cn2nc3c(N4CCOCC4)nc4ccccc4n3c2=O)cc1C`: the Inhibition in assay [1] is listed as 6.57%; in assay [2], -0.21%.

Take `Cc1c(Cl)cccc1NC(=O)Cn1nc2c(N3CCOCC3)nc3ccccc3n2c1=O`: the Inhibition in assay [1] was 6.58%; in assay [2], -0.44%.

For the compound `CCc1nnc2c(SCC(=O)Nc3cc(Cl)ccc3OC)nc3ccccc3n12`, the Inhibition is recorded as 7.98% in assay [1] and 4.84% in assay [2].

`Cc1cc(C)cc(N(Cc2cc(F)cc(F)c2)S(=O)(=O)c2cccn3c(C)nnc23)c1`: the Inhibition is reported as 9.54% in assay [1] and -1.86% in assay [2].

Regarding `CSc1cccc(NC(=O)Cn2nc3c(SC4CCCCC4)nccn3c2=O)c1`, the Inhibition was -5.93% in assay [1] and -5.86% in assay [2].
